Screening data from PubChem.
CtBP-E1A inh: qHTS Assay for Inhibitors of the CtBP/E1A Interaction; CtBP / adenovirus E1A interaction (AlphaScreen); AlphaScreen GST-E1A/His-CtBP binding, 1536-well; stronger effect = lower value; activity change, % (test concentration not listed); actives 0.49% (n = 340,000); in the data active means activity change below about -65%; inconclusive means mostly about -30% to -63%
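Steps: dispense buffer (Tris pH 8.0, NaCl 300 mM, TCEP 1 mM, BSA, Tween 20); add 5X protein mix (GST-E1A, His-CtBP, 125 nM each); pin 23 nL compound; 2 h at 37 °C, dark; add 5X beads (50 ug/mL); 1 h; read.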
Six1-Eya2 inh: qHTS Assay for Inhibitors of the Six1/Eya2 Interaction | activity change, % (test concentration not listed) | AID 651725, 2012 | actives 0.56% (n = 360,000) | AlphaScreen GST-Six1/His-Eya2 binding, biochemical; stronger effect = lower value; in the data active means activity change below about -65%; inconclusive means mostly about -30% to -63%
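Homogeneous AlphaScreen proximity assay pairing GST-Six1 with His-tagged Eya2 (added as 5X mix: 250 nM and 500 nM) in 50 mM Tris pH 8.0, 300 mM NaCl, 1 mM TCEP. Glutathione donor and nickel acceptor beads; 1 h, 37 °C, dark.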
TDP1 cell CPT: qHTS for Inhibitors of human tyrosyl-DNA phosphodiesterase 1 (TDP1): qHTS in cells in presence of CPT | Potency, µM (highest dose often 46.2 µM), for inactives: at the top dose activity change, negative = growth inhibition, usual class: inhibitors | chicken DT40 Tdp1-/-;hTDP1 cells + 20 nM CPT, ATP luminescence, 48 h | actives 12% (n = 420,000); further: potency means the concentration at half of the fitted maximal effect; nearly all actives have a fitted effect of over 55% in size
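Chicken DT40 Tdp1-/- cells stably complemented with human TDP1 were seeded at 400 cells/well in medium containing 20 nM camptothecin, exposed to pin-transferred compounds, and grown at 37 °C for at least 48 hr. Viability was read as ATP luminescence.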
TDP1 inh: qHTS Assay for Inhibitors of Tyrosyl-DNA Phosphodiesterase (TDP1). Tyrosyl-DNA phosphodiesterase 1 (Homo sapiens), Q9NUW8. Potency, µM (doses to about 130 µM), inactives show at the highest dose activity change, negative = inhibition, actives largely listed as inhibitors. recombinant TDP1, AlphaScreen DNA substrate cleavage. AID 485290, 2010. actives 0.28% (n = 350,000); further: potency means the concentration at half of the fitted maximal effect; nearly all actives have a fitted effect of over 40% in size
Target sequence (Q9NUW8 whole entry, looked up): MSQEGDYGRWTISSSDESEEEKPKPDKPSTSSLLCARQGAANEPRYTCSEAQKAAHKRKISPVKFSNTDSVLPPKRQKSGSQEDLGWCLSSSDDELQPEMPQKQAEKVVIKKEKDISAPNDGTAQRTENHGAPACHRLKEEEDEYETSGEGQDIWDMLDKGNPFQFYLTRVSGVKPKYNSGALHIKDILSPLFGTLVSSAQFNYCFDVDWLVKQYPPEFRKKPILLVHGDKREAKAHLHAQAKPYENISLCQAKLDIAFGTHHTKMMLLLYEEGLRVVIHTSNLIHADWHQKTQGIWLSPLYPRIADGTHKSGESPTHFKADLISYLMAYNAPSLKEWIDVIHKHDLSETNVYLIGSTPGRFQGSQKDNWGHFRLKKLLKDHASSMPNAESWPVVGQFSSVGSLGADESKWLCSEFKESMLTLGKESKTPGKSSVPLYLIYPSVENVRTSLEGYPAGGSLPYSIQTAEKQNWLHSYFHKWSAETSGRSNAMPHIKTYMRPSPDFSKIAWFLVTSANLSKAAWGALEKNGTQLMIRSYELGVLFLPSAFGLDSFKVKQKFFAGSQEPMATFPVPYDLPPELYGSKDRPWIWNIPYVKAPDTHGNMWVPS
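Steps: enzyme plus compound, 15 min RT; add biotin/phosphotyrosine-FITC oligonucleotide (15 nM final), react 5 min; add donor/acceptor beads (10 ug/ml final), 10 min; read AlphaScreen. Tdp1 at 1 nM final.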
IL-1B inflam inh: qHTS for Inhibitors of Inflammasome Signaling: IL-1-beta AlphaLISA Primary Screen; actives 4.7% (n = 360,000); activity change, % at 57.5 µM; AID 743279, 2014; THP-1 LPS/ATP IL-1B secretion, AlphaLISA, 16 h; stronger effect = lower value; in the data active means activity change below about -50%; inconclusive means mostly about -30% to -49%
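THP-1 cells pretreated 1 hr with compounds (up to 57.5 uM final), then stimulated with LPS (250 ng/mL final) plus ATP (1.25 mM final); secreted IL-1B measured by AlphaLISA after 16 hr, decreased signal indicating inhibition.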
DT40 TDP1 no CPT: qHTS for Inhibitors of human tyrosyl-DNA phosphodiesterase 1 (TDP1): qHTS in cells in absence of CPT; Potency, µM (highest dose often 46.2 µM), for inactives: at the top dose activity change, negative = growth inhibition, actives largely listed as inhibitors; actives 15% (n = 420,000); DT40 Tdp1-/- hTDP1 cells, no CPT, ATP luminescence, 48 h; further: potency means the concentration at half of the fitted maximal effect; nearly all actives have a fitted effect of over 55% in size
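DT40 Tdp1-/-;hTDP1 cells, no CPT (DMSO vehicle only), 400 cells/well; compounds pin-transferred; ≥48 hr, 37 °C; CellTiter-Glo 30 min RT dark, luminescence read.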
* hit, by the source's call; ? = inconclusive; · = not tested or not shown; [ ] = remark or other dose. Compounds with a hit are over-represented: about 18% of the library has one in this group of screens. Unless noted, the call rests on the fitted dose curve; in most records, active means well fitted curve in the direction sought with a large enough effect; inconclusive means small, poorly fitted or top-dose-only effect, or another doubt; inactive means no such curve, though single readings can be large; an effect the other way counts as inactive or inconclusive. On the % scale 0 is the no-effect control and ±100 the full control effect.

SMILES	CtBP-E1A inh	Six1-Eya2 inh	TDP1 cell CPT	TDP1 inh	IL-1B inflam inh	DT40 TDP1 no CPT
CCN(CC)C(=O)[C@H]1C[C@H](CC(=O)NCCCOC)C(=O)N2CCc3c([nH]c4cc(-c5ccco5)ccc34)[C@]12C	-9	-12	15µM*	2%[56.1 µM]	27	18µM*
COc1ccc(C)c2sc(NC(=O)C3CC3)nc12	0	-4	10%	·	0	-11%
Cn1c(-c2ccc(Br)cc2)cnc1NCc1cccnc1	-9	-3	-14%	4%	14	-12%
O=C(/C=C\c1ccccc1)Nc1ccc(NC(=O)c2ccco2)cc1	9	1	12µM*	1%	49	23µM*
Cc1cc(NC2=CC(=O)C(=O)c3ccccc32)no1	?	8	6.5µM*	·	-101*	12µM*
CCC/C(O)=C1\C(=O)CC(c2ccccc2)CC1=NCCc1c(C)[nH]c2ccc(C)cc12 (stereo not drawn)	-4	-1	18µM*	-4%	7	?
Cc1ccc(C)c(N2CCN(C(=O)c3ccc4c(Cl)c5c(nc4c3)CCCC5)CC2)c1	·	·	16µM*	3%	·	?
CCn1c(=O)c2c3c(sc2n2cnnc12)CCC3	-7	-9	-26%	-3%	4	-19%
CC(C)=NNc1cnnc2ccc([N+](=O)[O-])cc12	?	?	13µM*	·	33	13µM*
CCC(c1nnnn1-c1ccc2c(c1)OCCO2)N1CCN(C/C=C/c2ccccc2)CC1 (stereo not drawn)	-12	-18	?	·	-3	13µM*
Cc1cccc(C)c1-n1nnnc1C1(C)CCC(=O)N1CCc1ccccc1F (stereo not drawn)	-1	2	?	·	38	?
COc1ccc(C(=O)NCCn2cc(SCc3cccc(F)c3)c3ccccc32)cc1OC	·	·	9.2µM*	5%	·	4.6µM*
COc1cccc(-c2cc(=O)c3cc(NC(=O)c4ccccc4)ccc3[nH]2)c1	2	-3	4.6µM*	7%	170	4.1µM*
CCOC(=O)C(=CNc1ccc(N2CCOCC2)cc1)C(=O)OCC	·	3	?	6%	-1	16µM*
CCOC(=O)N1CCN(C2=C(NS(=O)(=O)c3ccc(C)cc3)C(=O)c3ccccc3C2=O)CC1	·	?	8.2µM*	13%	11	?
O=C(Cn1ccc2cc(S(=O)(=O)N3CCCC3)ccc21)NCCc1ccccc1	0	16	?	4%	31	23µM*
CCOC(=O)[C@]12CCCC=C1N(Cc1ccc3c(c1)OCO3)C(=O)[C@H](CC(=O)N1CCOCC1)C2	-19	9	?	·	24	-25%
Cc1cnc(CNc2nc(-c3c(C)noc3C)nc3ccccc23)cn1	·	·	1%	·	·	2%
O=C(Nc1nnc(-c2ccccn2)o1)c1ccc(Br)cc1	?	?	?	8%	21	18µM*
C=CCN1C(=O)N/C(=C/c2ccccc2OCC(=O)Nc2ccc(F)cc2)C1=O	·	5	?	5%	3	?
CCOC(=O)c1ccc(NC(=S)NCCc2ccccc2)cc1	-1	1	?	7%	67	21µM*
Cc1ccc(-c2nc(CS(=O)CC(=O)N3CCN(c4ccc(Cl)cc4)CC3)c(C)o2)cc1 (stereo not drawn)	·	·	16µM*	5%	·	21µM*
